In PubChem BioAssay AID372 (MTDP, 2006):
Hit rate of the full screen: of about 100,000 compounds, about 770 (0.77%) were called active. The entries come from a sample that favours actives as a whole. Values without a mark were called inactive. No stated cut-off is given here; in the data, active means inhibition above about 50%; inactive means the rest.

Molecular target: Gag-Pol polyprotein (Human immunodeficiency virus type 1 group M subtype B (isolate HXB2)) (UniProt P04585)
Assay: RNase H inhibition, HIV 1 Gag Pol polyprotein, FRET biochemical assay, screening (AID 372)
Conditions: HIV-1 RT RNase H, FRET RNA/DNA substrate fluorescence; at 10 µM; hits give high values

Question: With O=C1NC(=S)N(c2ccccc2)C(=O)/C1=C/c1cccn1-c1ccccc1 as the compound, how does the inhibition read?
Answer: Its inhibition is 10%.

Question: O=C1NC(=Nc2ccc(F)cc2)S/C1=C/c1ccc(-c2ccc([N+](=O)[O-])cc2)o1 was tested. Which inhibition did it give?
Answer: Its inhibition is 51% (active).

Question: For Cc1cccc(OCCCOc2cccc(/C=c3\sc4nc5ccccc5n4c3=O)c2)c1, which inhibition is on record?
Answer: Its inhibition is 3%.

Question: For O=[N+]([O-])c1cccc(-n2nncc2C23CC4CC(CC(C4)C2)C3)c1, which inhibition is on record?
Answer: The inhibition was 19%.

Question: For O=C1NC(=S)S/C1=C/c1ccc(O)c(Br)c1, which inhibition is on record?
Answer: The inhibition was 3%.

Question: CCOc1ccc(/C=C2\SC(=S)N(CCC(=O)Nc3cccnc3)C2=O)cc1 was tested. Which inhibition did it give?
Answer: Its inhibition is 22%.

Question: O=C1OC(c2ccccc2)=C/C1=C\c1c(Cl)cccc1Cl was tested. Which inhibition did it give?
Answer: The inhibition was 50% (active).

Question: How did the inhibition turn out when O=[N+]([O-])c1ccc(N2CCCC2)c(C(F)(F)F)c1 was run?
Answer: Its inhibition is 21%.

Question: How did the inhibition turn out when COc1ccc(Cl)cc1S(=O)(=O)Oc1ccc(OCc2ccccc2)cc1 was run?
Answer: The inhibition was 53% (active).

Question: With COc1ccc(N2CCSC2c2ccco2)cc1 (centres undefined) as the compound, how does the inhibition read?
Answer: Its inhibition is 0%.

Question: For Cc1ccc(/C=C2\SC(=S)N(CCCC(=O)Nc3ccc(C)cc3)C2=O)cc1, which inhibition is on record?
Answer: The inhibition was 10%.

Question: How did the inhibition turn out when COc1cc2ccccc2cc1C(=O)Nc1cc([N+](=O)[O-])ccc1F was run?
Answer: Its inhibition is 46%.

Question: For O=C(NC(=S)Nc1ccc(-c2nc3ccccc3s2)cc1)c1cccc(F)c1, which inhibition is on record?
Answer: Its inhibition is 34%.

Question: How did the inhibition turn out when COC(=O)c1cc(C(=O)N2CCC(C(=O)OC)CC2)cc([N+](=O)[O-])c1 was run?
Answer: The inhibition was 7%.

Question: How did the inhibition turn out when Cc1c(NC(=S)NC(=O)/C=C/c2ccccc2)cccc1-c1nc2ccccc2o1 was run?
Answer: The inhibition was 36%.

Question: O=C1OC(c2ccccc2)=C/C1=C/c1ccc(Cl)cc1 was tested. Which inhibition did it give?
Answer: Its inhibition is 7%.

Question: Which inhibition does the source give for C=CCOc1ccccc1/C=N/NC(=O)c1cccc(I)c1 here?
Answer: Its inhibition is 10%.

Question: For Cc1ccc(N2C(=O)/C(=C/c3ccco3)C(=O)NC2=S)cc1, which inhibition is on record?
Answer: The inhibition was 9%.

Question: How did the inhibition turn out when O=C(Nc1nnc(SCc2ccccc2)s1)c1cccc2ccccc12 was run?
Answer: The inhibition was 3%.

Question: O=C(COc1ccc([N+](=O)[O-])cc1)Nc1ccc2oc(-c3ccccc3F)nc2c1 was tested. Which inhibition did it give?
Answer: Its inhibition is 49%.

Question: Which inhibition does the source give for COc1cc([N+](=O)[O-])ccc1NC(=O)c1cc2ccccc2cc1OC here?
Answer: The inhibition was 53% (active).

Question: For O=C(NC(=S)Nc1ccc(O)c(-c2nc3ccccc3s2)c1)c1ccc(F)cc1, which inhibition is on record?
Answer: The inhibition was 46%.

Question: How did the inhibition turn out when O=C(CC1SC(=Nc2ccccc2)N(c2ccccc2)C1=O)Nc1ccc(F)cc1 (centres undefined) was run?
Answer: Its inhibition is 14%.

Question: How did the inhibition turn out when O=C(Nc1ccc(Cl)c(-c2nc3ccccc3o2)c1)c1ccc(Br)cc1 was run?
Answer: The inhibition was 55% (active).

Question: How did the inhibition turn out when O=C(Nc1cccc(C(F)(F)F)c1)c1cc([N+](=O)[O-])ccc1Cl was run?
Answer: The inhibition was 7%.

Question: How did the inhibition turn out when O=C1NC(=S)N(c2cccc(Br)c2)C(=O)/C1=C/c1cccn1-c1ccccc1 was run?
Answer: Its inhibition is 39%.

Question: How did the inhibition turn out when O=C(Nc1ccc(-c2nc3ccccc3o2)c(O)c1)c1ccc(-c2cccc(Cl)c2)o1 was run?
Answer: The inhibition was 10%.

Question: With Cc1ccc(-c2nc3ncccc3o2)cc1NC(=S)NC(=O)/C=C/c1ccccc1 as the compound, how does the inhibition read?
Answer: The inhibition was 5%.

Question: NNC(=O)CN1C(c2ccccc2)=Nc2ccc(Br)cc2C1c1ccccc1 (centres undefined) was tested. Which inhibition did it give?
Answer: Its inhibition is 15%.
